Assay results reported in PubChem BioAssay (NCATS).
Records with an inconclusive call do not appear. Unmarked numbers belong to inactive results. Calls of active or inactive are those of the source. Calls come from the whole dose curve; as a rule, active = well fitted cell-killing curve with a large enough effect; inconclusive = small, poorly fitted or top-dose-only effect; inactive = flat fitted curve, though single readings scatter.

Experiment: Cellular viability qHTS for adrenocortical cancer (ACC) cell line NCI-H295R (AID 1963990); note: nearly all actives have a fitted effect of over 60% in size;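 for activity change, negative = viability loss: 0% = DMSO only wells and -100% = full killing with cytotoxic reference compound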
Conditions: CellTiter-Glo ATP luminescence, 48 h; series mostly up to 46.1 µM; activity change, negative = viability loss: at the top concentration
Method in brief: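 IC50 and maximal efficacy derive from four-parameter logistic modelling of titration curves, with reads scaled between DMSO-only wells (0%) and doxorubicin hydrochloride (100% inhibition). Compounds spanned up to 46 uM over 48 h.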

SMILES | Potency | activity change, negative = viability loss [%]
CC(C)[C@](O)(c1ccc2cc(OC(F)F)c(OC(F)F)cc2c1)c1cn[nH]n1 | 25.1 µM (active) | 
O=C(NOCC(O)CO)c1ccc(F)c(F)c1Nc1ccc(I)cc1F (centres undefined) |  | -15.1
C[C@@H]1COCCN1c1cc(-c2ccnn2C)c2ccnc(-c3ccn[nH]3)c2n1 | 0.158 µM (active) | 
NS(=O)(=O)c1ccc(NC(=S)N2CCN(C/C=C/c3ccccc3)CC2)cc1 |  | -27.8
O=C1c2ccccc2CCc2ccccc21 |  | -5.97
CC(=O)Oc1ccc2c(c1)CC[C@@H]1[C@@H]2CC[C@]2(C)[C@@H](O)CC[C@@H]12 | 18.4 µM (active) | 
Cc1cc2cc(Oc3ccnc(Nc4cccc(CS(=O)(=O)NCCN(C)C)c4)n3)ccc2[nH]1 | 25.1 µM (active) | 
O=C(/C=C/c1ccccc1)NCCO | 14.6 µM (active) | 
NC(N)=NN=C(/C=C/c1ccc([N+](=O)[O-])o1)/C=C/c1ccc([N+](=O)[O-])o1 | 1.03 µM (active) | 
COCCNCc1ccc(-c2cc3nccc(Oc4ccc(NC(=S)NC(=O)Cc5ccc(F)cc5)cc4F)c3s2)nc1 | 12.6 µM (active) | 
COc1ccc(/C=N/NC(=O)c2ccncc2)cc1OC |  | 3.52
Cc1cc(Oc2ccc3nc(COc4ccc(CC5SC(=O)NC5=O)cc4)n(C)c3c2)cc(C)c1N (centres undefined) |  | 15.1
O=C(O)c1ccccc1Nc1cccc(C(F)(F)F)c1 |  | -20.9
CCCCCCCCCCCCCCNCCO | 23.1 µM (active) | 
CCOC(=O)[C@H](CCc1ccccc1)N[C@@H](C)C(=O)N1Cc2ccccc2C[C@H]1C(=O)O | 16.4 µM (active) | 
COc1cc2c(NC3CCN(C)CC3)nc(N3CCCN(C)CC3)nc2cc1OCCCN(C)C |  | -3.5
Cc1nc([C@](C)(O)CO)sc1-c1cnc(N)c(O[C@H](C)c2cc(F)ccc2-n2nccn2)c1 | 2.82 µM (active) | 
CC[C@H](NC(=O)[C@H](C)NC)C(=O)N1C[C@@H](O)C[C@H]1Cc1c(-c2[nH]c3cc(F)ccc3c2C[C@@H]2C[C@H](O)CN2C(=O)[C@H](CC)NC(=O)[C@H](C)NC)[nH]c2cc(F)ccc12 |  | 9.26
CN(C)CCOC1=Cc2ccccc2Sc2ccc(Cl)cc21 | 20.6 µM (active) | 
COc1cc2c(cc1OC)-c1cc(=Nc3c(C)cc(C)cc3C)n(C)c(=O)n1CC2 | 20.6 µM (active) | 
O=C(/C=C\n1cnc(-c2cc(C(F)(F)F)cc(C(F)(F)F)c2)n1)NNc1ccccn1 | 3.98 µM (active) | 
Cc1cc(C(=O)Nc2cc(Oc3ccc4nc(NC(=O)C5CC5)cn4n3)ccc2C)n(C)n1 | 22.4 µM (active) | 
CC(C)(CNC(=O)c1cccc(-c2noc(C(F)(F)F)n2)c1)c1coc(-c2ccccc2)n1 |  | -11.2
CN1CCN(c2ccc(Nc3ncc4cc(C#N)c(=O)n(C5CCCC5)c4n3)cc2)CC1 |  | -16.4
